Results filed as inconclusive are left out. Activity calls are given as the source filed them. How the source made its calls, unless noted: active means hit-call score of the fitted dose curve at least 0.9, where 1 is the maximum; inactive means score below 0.9.
Assays:
[1] = read-out: E-selectin (Homo sapiens) (UniProt P16581); experiment: BSK_3C_Eselectin: BioMAP Diversity Plus: 3C Assay for Eselectin Biomarker Activity (AID 2283015); settings: primary human endothelial cells (HUVEC); actives raise or lower the signal;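 further: cell surface E-selectin protein quantified by ELISA 24 h after dosing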
Procedure, shortened: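 E-selectin ELISA readout, fitted bidirectionally relative to DMSO, taken 24 h post-dosing in HUVEC cultures of the 3C system. Overt cytotoxicity tracked with sulforhodamine B staining of parallel wells.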

[2] = read-out: Interleukin-1 alpha (IL1a), IL1A (gene 3552); experiment: BSK_BE3C_IL1a: BioMAP Diversity Plus: BE3C Assay for Interleukin-1 alpha (IL1a) Biomarker Activity (AID 2283016); settings: primary human bronchial epithelial cells; actives raise or lower the signal
Procedure, shortened: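 IL-1a measured by ELISA after 24 h treatment of human primary bronchial epithelial cells, with gain or loss of signal fitted versus DMSO. Parallel cultures stained with SRB gauge overt cytotoxicity.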

[3] = read-out: Monocyte Chemoattractant Protein-1 (MCP1), CCL2 (gene 6347); experiment: BSK_3C_MCP1: BioMAP Diversity Plus: 3C Assay for Monocyte Chemoattractant Protein-1 (MCP1) Biomarker Activity (AID 2283017); settings: primary human endothelial cells (HUVEC); actives raise or lower the signal
Procedure, shortened: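 MCP-1 was measured by ELISA 24 h after dosing in primary HUVEC 3C cultures and fitted in both directions relative to DMSO; cytotoxicity was checked by SRB total-protein staining in parallel wells.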

[4] = read-out: Monocyte Chemoattractant Protein-1 (MCP1), CCL2 (gene 6347); experiment: BSK_4H_MCP1: BioMAP Diversity Plus: 4H Assay for Monocyte Chemoattractant Protein-1 (MCP1) Biomarker Activity (AID 2283018); settings: primary human endothelial cells (HUVEC); actives raise or lower the signal
Procedure, shortened: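 ELISA of MCP-1 (CCL2) 24 h after chemical dosing of HUVEC in the BioMAP 4H system. Gain or loss versus DMSO fitted; parallel SRB staining (560 nm) tracked overt cytotoxicity.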

[5] = read-out: Human Leukocyte Antigen - DR isotype (HLADR), HLA-DRA (gene 3122); experiment: BSK_3C_HLADR: BioMAP Diversity Plus: 3C Assay for Human Leukocyte Antigen - DR isotype (HLADR) Biomarker Activity (AID 2283019); settings: primary human endothelial cells (HUVEC); actives raise or lower the signal
Procedure, shortened: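 Bidirectional fitting against DMSO was applied to the HLA-DR ELISA signal from human umbilical vein endothelial cells, 24 h post-dose. Cytotoxicity came from parallel SRB total-protein staining; 3C proliferation was counted by SRB at 48 h.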

[6] = read-out: Interleukin-8 (IL8), CXCL8 (gene 3576); experiment: BSK_3C_IL8: BioMAP Diversity Plus: 3C Assay for Interleukin-8 (IL8) Biomarker Activity (AID 2283020); settings: primary human endothelial cells (HUVEC); actives raise or lower the signal
Procedure, shortened: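 IL-8 was measured by ELISA in HUVEC cultures 24 h after chemical dosing, with gain or loss of signal fitted relative to DMSO. Parallel SRB total-protein staining tracked overt cytotoxicity.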

[7] = read-out: Monokine induced gamma interferon (MIG), CXCL9 (gene 4283); experiment: BSK_3C_MIG: BioMAP Diversity Plus: 3C Assay for Monokine induced gamma interferon (MIG) Biomarker Activity (AID 2283021); settings: primary human endothelial cells (HUVEC); actives raise or lower the signal
Procedure, shortened: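 ELISA measurement of MIG in human umbilical vein endothelial cells 24 h after treatment. Cytotoxicity tracked by SRB staining in parallel cultures; gain or loss of signal fitted relative to DMSO.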

[8] = molecular target: human Vitamin D Receptor (VDR), VDR (gene 7421) (UniProt P11473); experiment: ATG_VDR_TRANS: Attagene TRANS-FACTORIAL HepG2 Assay for human Vitamin D Receptor (VDR) (AID 2283022; active means hit-call score of the fitted dose curve at least 0.9, where 1 is the maximum)
Procedure, shortened: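 Transactivation by an exogenous VDR-Gal4 chimera in transiently transfected HepG2 cells was measured as reporter transcript level 24 hours after chemical treatment. RT-PCR products were analysed by capillary electrophoresis and fitted in the positive direction relative to DMSO.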

[9] = BSK_3C_SRB: Viability Assessment in the BioMAP Diversity Plus: 3C Assay (AID 2283023); settings: primary human endothelial cells (HUVEC);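 further: fitted both ways against DMSO so a hit may be signal rise or drop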
Procedure, shortened: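 Cytotoxicity readout in parallel HUVEC 3C cultures: after 24 h compound exposure, cells fixed with 10% TCA, stained with 0.1% SRB and read at 560 nm. Gain or loss relative to DMSO fitted.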

[10] = read-out: Matrix Metallopeptidase 1 (MMP1), MMP1 (gene 4312); experiment: BSK_BE3C_MMP1: BioMAP Diversity Plus: BE3C Assay for Matrix Metallopeptidase 1 (MMP1) Biomarker Activity (AID 2283024); settings: primary human bronchial epithelial cells; actives raise or lower the signal
Procedure, shortened: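 ELISA measurement of MMP-1 after 24 h compound exposure of primary human bronchial epithelial cells. Changes in either direction fitted relative to DMSO; parallel SRB staining checked overt cytotoxicity.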

[11] = read-out: Pselectin, SELP (gene 6403); experiment: BSK_4H_Pselectin: BioMAP Diversity Plus: 4H Assay for Pselectin Biomarker Activity (AID 2283026); settings: primary human endothelial cells (HUVEC); actives raise or lower the signal
Procedure, shortened: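 ELISA of surface P-selectin on HUVEC, 24 h after dosing, with parallel SRB staining (0.1% after 10% TCA fixation, 560 nm) for overt cytotoxicity. Activity fitted in both directions relative to DMSO.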

[12] = BSK_4H_SRB: Viability Assessment in the BioMAP Diversity Plus: 4H Assay (AID 2283027); settings: primary human endothelial cells (HUVEC);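 further: cells exposed to compound for 24 h before staining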
Procedure, shortened: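 HUVEC, 24 h post-dose; 10% TCA fix, 0.1% SRB stain, A560 nm. Total protein = overt cytotoxicity, parallel to biomarker read. Bidirectional fit vs DMSO baseline.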

[13] = BSK_BE3C_SRB: Viability Assessment in the BioMAP Diversity Plus: BE3C Assay (AID 2283028); settings: primary human bronchial epithelial cells
Procedure, shortened: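 Cytotoxicity read-out: SRB (0.1%) staining of TCA-fixed (10%) human lung bronchial epithelial cells, absorbance 560 nm, 24 h post-dosing. Curves fitted both directions relative to DMSO.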

[14] = read-out: Thrombomodulin, THBD (gene 7056); experiment: BSK_3C_Thrombomodulin: BioMAP Diversity Plus: 3C Assay for Thrombomodulin Biomarker Activity (AID 2283029); settings: primary human endothelial cells (HUVEC); actives raise or lower the signal
Procedure, shortened: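 ELISA measurement of thrombomodulin on HUVEC surface 24 h after chemical dosing; activity fitted in both directions relative to DMSO vehicle.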

[15] = read-out: Urokinase-type plasminogen activator receptor (uPAR), PLAUR (gene 5329); experiment: BSK_4H_uPAR: BioMAP Diversity Plus: 4H Assay for Urokinase-type plasminogen activator receptor (uPAR) Biomarker Activity (AID 2283030); settings: primary human endothelial cells (HUVEC); actives raise or lower the signal
Procedure, shortened: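 uPAR level read by ELISA on HUVEC cultures (BioMAP 4H) 24 h post-dosing, analyzed for gain or loss relative to DMSO. Parallel SRB staining assessed overt cytotoxicity.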

[16] = read-out: Human Leukocyte Antigen - DR isotype (HLADR), HLA-DRA (gene 3122); experiment: BSK_BE3C_HLADR: BioMAP Diversity Plus: BE3C Assay for Human Leukocyte Antigen - DR isotype (HLADR) Biomarker Activity (AID 2283032); settings: primary human bronchial epithelial cells; actives raise or lower the signal
Procedure, shortened: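 Cell-surface HLA-DR ELISA readout at 24 h after dosing in the BE3C primary human lung bronchial epithelial system; gain or loss of signal against DMSO, with parallel sulforhodamine B staining of total protein for overt cytotoxicity.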

[17] = read-out: Vascular endothelial growth factor receptor 2 (Homo sapiens) (UniProt P35968); experiment: BSK_4H_VEGFRII: BioMAP Diversity Plus: 4H Assay for Vascular endothelial growth factor receptor 2 (VEGFR2) Biomarker Activity (AID 2283031); settings: primary human endothelial cells (HUVEC); actives raise or lower the signal
Procedure, shortened: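 Measured by ELISA after 24 h of compound treatment: VEGFR2 on primary human umbilical vein endothelial cells, fitted in both directions relative to DMSO. Parallel cultures received SRB staining (560 nm) for overt cytotoxicity.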

E-selectin (Homo sapiens), sequence (P16581 whole entry, looked up): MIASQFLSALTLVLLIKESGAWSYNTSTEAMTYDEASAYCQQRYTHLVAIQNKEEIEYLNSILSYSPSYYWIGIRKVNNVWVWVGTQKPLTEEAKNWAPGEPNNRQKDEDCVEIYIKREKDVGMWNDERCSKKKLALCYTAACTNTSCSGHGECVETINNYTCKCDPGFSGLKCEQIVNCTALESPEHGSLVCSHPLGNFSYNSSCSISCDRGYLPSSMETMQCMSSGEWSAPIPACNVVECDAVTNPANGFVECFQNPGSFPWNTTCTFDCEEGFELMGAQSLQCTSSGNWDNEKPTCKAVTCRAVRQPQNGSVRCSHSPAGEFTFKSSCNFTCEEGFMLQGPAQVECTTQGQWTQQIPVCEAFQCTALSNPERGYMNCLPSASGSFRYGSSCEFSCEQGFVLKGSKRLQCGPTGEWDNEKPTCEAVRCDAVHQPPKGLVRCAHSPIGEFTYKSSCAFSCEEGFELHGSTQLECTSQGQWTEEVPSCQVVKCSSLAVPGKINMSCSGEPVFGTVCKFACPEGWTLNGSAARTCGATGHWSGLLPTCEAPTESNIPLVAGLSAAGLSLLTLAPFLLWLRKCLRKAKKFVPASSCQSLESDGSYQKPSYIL
human Vitamin D Receptor (VDR), VDR (gene 7421), sequence (P11473 whole entry, looked up, the tested form may be a part): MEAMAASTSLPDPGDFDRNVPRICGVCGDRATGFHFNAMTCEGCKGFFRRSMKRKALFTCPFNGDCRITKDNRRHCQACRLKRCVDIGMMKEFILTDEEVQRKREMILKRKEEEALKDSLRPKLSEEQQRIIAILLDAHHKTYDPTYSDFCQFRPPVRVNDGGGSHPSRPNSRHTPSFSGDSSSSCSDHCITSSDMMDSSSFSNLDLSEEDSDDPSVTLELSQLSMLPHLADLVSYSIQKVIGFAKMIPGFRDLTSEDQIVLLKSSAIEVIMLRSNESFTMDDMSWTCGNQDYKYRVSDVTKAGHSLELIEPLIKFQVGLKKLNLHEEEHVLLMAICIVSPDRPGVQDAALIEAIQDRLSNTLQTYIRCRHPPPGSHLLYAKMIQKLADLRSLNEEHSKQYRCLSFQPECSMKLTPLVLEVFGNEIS

Compound: CSc1ccc(Oc2ccc(S(N)(=O)=O)cc2CN(C)C)cc1C
- outcome [1]: inactive
- outcome [2]: inactive
- outcome [3]: inactive
- outcome [4]: inactive
- outcome [5]: inactive
- outcome [6]: inactive
- outcome [7]: inactive
- outcome [8]: inactive
- outcome [9]: inactive
- outcome [10]: inactive
- outcome [11]: inactive
- outcome [12]: inactive
- outcome [13]: inactive
- outcome [14]: inactive
- AC50 [15]: 12.2 µM (active)
- outcome [16]: inactive

Compound: O=C(O)CC(O)(CC(=O)O)C(=O)O
- outcome [1]: inactive
- outcome [2]: inactive
- outcome [3]: inactive
- outcome [4]: inactive
- outcome [5]: inactive
- outcome [6]: inactive
- outcome [7]: inactive
- outcome [9]: inactive
- outcome [10]: inactive
- outcome [11]: inactive
- outcome [12]: inactive
- outcome [13]: inactive
- outcome [14]: inactive
- outcome [15]: inactive
- outcome [17]: inactive
- outcome [16]: inactive

Compound: Cc1cn([C@H]2C=C[C@@H](CO)O2)c(=O)[nH]c1=O
- outcome [1]: inactive
- outcome [2]: inactive
- outcome [3]: inactive
- outcome [4]: inactive
- outcome [5]: inactive
- outcome [6]: inactive
- outcome [7]: inactive
- outcome [8]: inactive
- outcome [9]: inactive
- outcome [10]: inactive
- outcome [11]: inactive
- outcome [12]: inactive
- outcome [13]: inactive
- outcome [14]: inactive
- outcome [15]: inactive
- outcome [16]: inactive

— PubChem BioAssay (EPA / NIEHS)
